From ChEMBL document CHEMBL3988442, “University of Dundee, Small-Polar-MMV Screening Library” (2021) come the findings set out here.

This experiment concerns the target T1, Aspartate--tRNA(Asp/Asn) ligase (Mycobacterium tuberculosis (strain ATCC 25618 / H37Rv)) (UniProt P9WFW3).
T1 sequence (whole entry): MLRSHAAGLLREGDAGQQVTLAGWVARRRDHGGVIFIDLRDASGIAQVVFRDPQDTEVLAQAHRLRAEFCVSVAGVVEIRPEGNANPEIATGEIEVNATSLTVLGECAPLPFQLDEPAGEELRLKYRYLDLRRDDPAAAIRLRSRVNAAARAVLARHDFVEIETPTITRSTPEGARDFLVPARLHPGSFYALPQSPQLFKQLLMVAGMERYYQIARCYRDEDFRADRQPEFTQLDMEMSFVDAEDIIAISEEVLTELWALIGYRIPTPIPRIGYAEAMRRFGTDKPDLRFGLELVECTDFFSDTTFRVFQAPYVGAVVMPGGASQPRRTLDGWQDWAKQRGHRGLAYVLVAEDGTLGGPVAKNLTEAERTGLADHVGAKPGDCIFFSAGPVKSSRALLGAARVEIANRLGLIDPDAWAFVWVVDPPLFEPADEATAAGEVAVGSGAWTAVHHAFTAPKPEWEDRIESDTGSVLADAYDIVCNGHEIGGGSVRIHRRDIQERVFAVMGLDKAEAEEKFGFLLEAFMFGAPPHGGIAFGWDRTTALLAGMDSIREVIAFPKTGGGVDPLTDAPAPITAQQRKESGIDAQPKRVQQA
Kind of experiment: Assay for Asp RNA synthetase-1 from Mycobacterium tuberculosis. Also noted: scale not given: in the data most compounds retested in dose-response had high values. In kind it is functional. The following applies: 30 µM.
`CC(C)(C)C(=O)NCCC(=O)NC(C)(C)c1ccc2c(c1)OCCO2`: the Percent Effect is 1.41%. For the compound `CN(Cc1cn2c(n1)CN(C(=O)CC1CC1)CC2)Cc1ccco1`, the Percent Effect is -0.868%. For the compound `CCNC(=O)CN1CCCN(C(=O)C2CCCc3[nH]ncc32)CC1` (stereo not given), the Percent Effect is -3.09%.

`Cc1noc(C)c1C(=O)N1CC[C@H]2C[C@@H](c3ccncn3)O[C@@H]2C1`: the Percent Effect was found to be 2.79%. Next, `Cc1ccc(CN2CCCn3nnc(COCC4CC4)c3C2)s1`: -4.16%; `Cn1cc(NC(=O)N2CCC(CN3CCCC3)CC2)ccc1=O`: -3.79%; `Cc1ccsc1CN(Cc1ccccn1)CC(C)C`: -2.01%. The result for `CC1CN(C(=O)c2ccn(-c3cccc(Cl)c3)n2)CCO1` (stereo not given) reads -3.19%; that for `CCC(NC(=O)C1CCN(S(C)(=O)=O)CC1)c1ccc(OC)c(C)c1` (stereo not given), -5.17%. As for `CC(NC(=O)N1CCC(n2cncn2)CC1)c1ccc(F)cc1F` (stereo not given), the Percent Effect is -3.4%. For the compound `COc1ccnc(N2CCN(C(=O)c3csc(C4CC4)n3)CC2)n1`, the Percent Effect is -0.494%.

For the compound `Cc1csc(N2CCN(Cc3cnc(C)s3)CC2C)n1` (stereo not given), the Percent Effect amounted to 3.68%. Take `CCN1CCO[C@]2(CCC[C@H]2COCc2csc(C)n2)C1`: the Percent Effect was -0.869%. The result for `O=C(Cc1ccc2c(c1)CCC2)NCCNc1ncccn1` reads -1.71%.

With `CN(Cc1ccc(F)cc1)C(=O)CN1CCCC(Cn2cncn2)C1` (stereo not given), the Percent Effect is -5.51%. Next, `Cc1ncc(CNC(=O)c2nn(C)c3c2CS(=O)(=O)CC3)s1`: -7.14%. In the case of `CCn1cc(CN(C)S(=O)(=O)c2ccc(Cl)cc2)cn1`, the Percent Effect was -1.31%. On to `CN(C)c1ncnc2c1CCN(CC1CCCC1)CC2`, for which the Percent Effect was -1.05%.

Consider `CCOc1ccc(CC(CNC(=O)c2ccoc2)C(N)=O)cc1` (stereo not given), for which the Percent Effect is -3.95%. In the case of `CN(C)C[C@H]1OC[C@@H]2CCN(S(=O)(=O)c3cccs3)C[C@@H]21`, the Percent Effect was -0.29%. For the compound `CC1CCN(Cc2cnc(S(=O)(=O)CC3CC3)n2CC2CCCO2)CC1` (stereo not given), the Percent Effect was -2.12%. As to `CN(Cc1cccc(F)c1)C1CCN(CCc2ccccn2)CC1`, the Percent Effect is -3.32%.

Consider `CN(C)C(=O)N1C[C@@H]2COC[C@]2(CNS(C)(=O)=O)C1`, for which the Percent Effect was -0.382%.

For the compound `COC(=O)N1CCCC(C(=O)NCc2cc3cccc(OC)c3o2)C1` (stereo not given), the Percent Effect was -0.457%. The result for `Cc1nc(CN2CCCC(CCc3ccc(F)cc3F)C2)c[nH]1` (stereo not given) reads -7.38%. The result for `Cc1ncsc1C(=O)NC1CCN(CC(=O)N(C)C(C)(C)C#N)CC1` reads -2.42%. As for `CC(C)c1cc(NC(=O)CN2CCNC(=O)C2)on1`, the Percent Effect turned out to be 2.59%. The result for `Cc1ccc(CN2C[C@@H]3COC[C@H](C(=O)N4CCCCO4)[C@@H]3C2)o1` reads 1.57%; that for `Cc1ccc(N2CCC3(CCCN(C(=O)c4cccnc4)C3)C2)nn1` (stereo not given), 8.13%; that for `Cc1nn(C(C)C)c(C)c1NC(=O)c1ccncc1`, -0.479%. `Cc1noc(C)c1CN(C)C(=O)c1ccc(NC2CC2)nc1`: the Percent Effect was determined as 5.06%. Next, `CN1CCCCC1c1ncc2c(n1)CCN(Cc1ccccc1Cl)C2` (stereo not given): 3.02%; `COc1cccc(COCC(=O)N2CCCC(c3nncn3C)C2)c1` (stereo not given): -1.97%. Next, `CCc1nc(CC(=O)NCC(Cc2ccc(F)cc2)C(N)=O)cs1` (stereo not given): 1.14%; `Cc1noc(C)c1CN1CCN(CC2CC2)c2ncccc2C1`: 2.1%. The result for `CN(Cc1cnn(C)c1)C(=O)NC1CCN(Cc2ccccn2)CC1` reads 5.83%; that for `COc1ncccc1C(=O)N1CCN(C(=O)Cc2ccccn2)CC1`, 4.26%; that for `Cc1nc(COc2ccc(CNCC3CN(C)CCO3)cc2)cs1` (stereo not given), 5.51%. Take `N#CCCN(C(=O)CN1CCCC1c1ccsc1)c1ccccc1F` (stereo not given): the Percent Effect is -3.67%.

As for `Cc1nn(CC(C)C)c(N(C)C)c1CNCc1cccc2c1OCO2`, the Percent Effect was 1.9%.
